In PubChem BioAssay AID463173 (ICCB-Longwood Screening Facility, Harvard Medical School, 2010) one finds survival data, which are given here for 91 compounds.

The whole screen tested about 52,000 compounds, of which about 1,700 (3.3%) were called active. Cut-off read from the data, not from the text of the source: active = survival mostly below about 52% (no sharp cut-off); inactive = mostly above about 56%. This excerpt belongs to a sample that is enriched for actives.

The test system of this experiment is Wild type. Briefly: growth inhibition of S. aureus wild type versus tarO mutant, primary screen, teichoic acid synthesis inhibitors, RN4220, OD600 (AID 463173). The following applies: S. aureus RN4220 wild type/DeltatarO growth, OD600, 18 h, hits give low values, screened at 18.75 µg/mL (by protocol).
In the case of `CC(C)CNc1nc(NC(C)(C)C)nc(Oc2ccc(=O)n(-c3ccccc3)n2)n1`, the survival is 84% (inactive). In the case of `COc1ccc2[nH]cc(CCN=C(NC(=O)c3ccccc3C)Nc3nc(C)cc(C)n3)c2c1`, the survival is 41% (inactive). As for `CCN1CCN(C(c2ccccc2)c2c(O)cc(C)n(CCOC)c2=O)CC1` (stereo unspecified), the figure is 91% (inactive); as for `O=C(NCCO)c1ccc2[nH]c3c(c2c1)CCCC3`, 102% (inactive).

`COc1cc(NC(=O)c2cc3c(=O)n(Cc4cccs4)ccc3nc2C)cc(OC)c1OC`: the survival was -2% (active). Consider `Cc1ccccc1NC(=O)CSc1nc2ccc(NC(=O)COc3ccccc3F)cc2s1`, for which the survival is 81% (inactive).

For the compound `COc1ccc(NC(=O)C2=C(C)Nc3ncnn3C2c2cccn2C)cc1` (stereo unspecified), the survival was 85% (inactive).

With `CCN(CC)C(=O)c1ccc2c(c1)N(Cc1c(F)cccc1Cl)C(=O)c1ccccc1S2`, the survival was 16% (active). With `COc1cccc(CNC(=O)C2CCN(c3ncccn3)CC2)c1`, the survival is 102% (inactive). `CC1CCC(Nc2nc3c(-c4cccc(C(F)(F)F)c4)nnn3c3ccccc23)CC1` (stereo unspecified): the survival was -1% (active). For `CC(C)Oc1ccc(CNC(=O)c2sc3ncccc3c2-n2cccc2)cc1`, the survival was 64% (inactive). Consider `CC(C)NC(=O)CSc1cn(CC(=O)N2CCCCCC2)c2ccccc12`, for which the survival was 95% (inactive).

`O=C(Nc1ccc(C(=O)N2CCN(c3ccc(F)cc3)CC2)cc1)c1nsc2ccccc12`: the survival is 55% (inactive). Take `CCCN(CCC)CCCNC(=O)c1cc2c(-c3ccc(Cl)cc3)nn(C)c2s1`: the survival was 95% (inactive). `Cc1ccc(Cn2c(Cc3ccccc3)nc3ccccc32)cc1`: the survival was -1% (active). As for `CCC(CC)C(=O)Nc1cc(-c2cn3cccnc3n2)ccc1OC`, the figure is 117% (inactive); as for `COc1ccccc1CNC(=O)CCC(=O)N1CC2CCCN2c2ccccc21` (stereo unspecified), 80% (inactive). As for `Cc1cc(C)n(-c2nc3ccccc3nc2N2CCN(c3cccc(C(F)(F)F)c3)CC2)n1`, the figure is 88% (inactive); as for `CC(C)(C)c1ccc(S(=O)(=O)N2CCC(Oc3ccc(-n4cnnn4)cc3)CC2)cc1`, 81% (inactive); as for `Cc1cc(=O)[nH]c2nnc(SCc3c(F)cccc3Cl)n12`, 140% (inactive).

With `Cc1oc2ncn(CC(C)C)c(=O)c2c1C(=O)NCCCN1CCCCC1`, the survival is 73% (inactive). The value for `Cc1ccc(-n2ncc3c(N(CC(C)C)CC(C)C)ncnc32)c(C)c1` was 71% (inactive). As to `CC(=O)Nc1ccc(N=NN2CCCCC2)cc1`, the survival is 99% (inactive). `CCCc1ccc(-c2ccc(C(=O)Oc3ccc(Br)cc3)cc2)nc1`: the survival was 140% (inactive). Turning to `O=C(NCc1ccccc1)C(=O)NCC(c1ccco1)S(=O)(=O)c1ccccc1` (stereo unspecified), the survival is 67% (inactive). With `Cc1ccc(C(=O)Nc2nnc(SCc3cc(=O)c4c(C)ccc(C)c4[nH]3)s2)cc1`, the survival is 93% (inactive).

`Cc1nn(C(C)(C)C)c(OC(=O)c2c(F)cccc2F)c1Sc1ccccc1`: the survival was 117% (inactive). In the case of `Cc1ccc(S(=O)(=O)c2nc(-c3cccc(C)c3)oc2N2CCCCC2)cc1`, the survival was 2% (active). The value for `CCOc1ccc(-c2cc3c(=O)n(CC(=O)Nc4cc(F)ccc4C)ccn3n2)cc1` was 68% (inactive); that for `Cc1ccc(NC(=O)c2c(NC(=O)c3ccccc3)sc3c2CCC3)cc1` was 79% (inactive); that for `COc1ccc(CCNC(=O)c2ccc(Cn3c(=O)c4ccccc4n(Cc4ccccc4Cl)c3=O)cc2)cc1OC` was 95% (inactive). As for `CCOc1ccc(NC(=O)C(CC(C)C)N2Cc3ccccc3C2=O)cc1` (stereo unspecified), the figure is 134% (inactive); as for `Cc1ccc2c(CNCCc3ccccc3)c(C(=O)O)n(Cc3ccccc3C)c2c1`, 1% (active); as for `CCOC(=O)c1[nH]c2c(c1Cc1ccccc1C)C(=O)CC(c1ccccc1)C2` (stereo unspecified), 95% (inactive). As for `CCOC(=O)C1CCCN(C(=O)c2nn(-c3ccc(OC)cc3)c(=O)c3c2c2ccccc2n3C)C1` (stereo unspecified), the figure is 125% (inactive); as for `CCOc1ccc(NS(=O)(=O)c2ccc3[nH]cc(C(=O)NCc4ccccc4)c(=O)c3c2)cc1`, 74% (inactive). `COCCn1c(C)cc(O)c(C(c2ccc(Cl)cc2)N2CCN(c3ccccc3)CC2)c1=O` (stereo unspecified): the survival is 65% (inactive).

Consider `COc1ccc(/C=C\c2onc(C)c2S(=O)(=O)N2CCC(C(=O)Nc3ccc(C)c(F)c3)CC2)cc1`, for which the survival is 93% (inactive).

In the case of `COc1cccc(NC(=O)Cn2c(=O)ccc3cc(S(=O)(=O)N4CCC(C)CC4)ccc32)c1`, the survival was 73% (inactive). Take `CCC(Oc1ccc(F)cc1)C(=O)Nc1nc2c(s1)CCCC2` (stereo unspecified): the survival is 76% (inactive). On to `CC(C)OCCCN(Cc1ccco1)C(=O)c1cc2c(s1)-c1ccccc1OC2`, for which the survival was 9% (active). With `CCCCN(C)C(=O)CSc1c2c(nc3ccc(Cl)cc13)CCCC2`, the survival is -2% (active). On to `CSc1cccc(NC(=O)N2CCN(c3cc(-c4noc(C)n4)ccc3C)CC2)c1`, for which the survival was 74% (inactive). On to `CCc1ccc(C(=O)c2cn(CC(=O)Nc3ccc4c(c3)OCCO4)c3ccc(C)cc3c2=O)cc1`, for which the survival is 84% (inactive). For the compound `CCc1nc(-c2cc(S(=O)(=O)N3CCN(c4ccccc4OC)CC3)ccc2OC)no1`, the survival is 69% (inactive).

Regarding `COC(=O)c1c(NC(=O)COc2cc(C)ccc2C(C)C)sc2c1CCC(C)C2` (stereo unspecified), the survival is 66% (inactive). On to `Cc1ccc(-n2nc(C)c(C(=O)NCCCN3CCN(c4ccc(F)cc4)CC3)c2-n2cccc2)cc1`, for which the survival is 101% (inactive).

For `Cc1ccc(-c2nn3c(-c4ccccc4C)nnc3c3ccccc23)cc1`, the survival was 51% (inactive). Take `c1ccc2c(c1)ncn2CCn1cnc2ccccc21`: the survival was 104% (inactive). On to `CCCc1nn2c(=O)cc(COC(=O)c3ccc(NC(=O)COc4ccc(F)cc4)cc3)nc2s1`, for which the survival is 10% (active). As for `Cc1cccc(N2CCN(Cc3nnc(-c4ccccc4C)o3)CC2C)c1` (stereo unspecified), the figure is 21% (inactive); as for `Cc1ccc(NC(=O)C(Cc2ccccc2)n2cccc2)cc1C` (stereo unspecified), 13% (active); as for `Cc1cc(C)cc(NC(=O)Cn2nnc(C(=O)NCCc3ccccc3)c2N)c1`, 93% (inactive). `CC(C)(C)C(=O)Nc1nnc2n1CCS2`: the survival was 77% (inactive). For the compound `Cc1ccc(-c2cn3c(n2)sc2cc(C(=O)NCCCN4CCCCC4)ccc23)cc1`, the survival was -1% (active). As to `CCOc1ccc(NC(=O)CN2CCSc3ccc(S(=O)(=O)N4CCCC4)cc32)cc1`, the survival was 67% (inactive). On to `COC(=O)c1ccc(Nc2nc(-c3ccc(C)cc3)nc3ccccc23)cc1`, for which the survival is 7% (active). For `CCOC(=O)Cc1c(C)nc2cc(C)nn2c1C`, the survival is 106% (inactive). For the compound `COc1ccc(-n2c(=O)c3sc4ccccc4c3n(C)c2=O)cc1`, the survival was 83% (inactive). As for `Cc1nn(-c2ccccc2)c2sc(C(=O)Nc3cccc(Br)c3)cc12`, the figure is 36% (inactive); as for `O=C(NCCc1ccccc1)c1ccc2c(c1)CCN2S(=O)(=O)c1ccc(Cl)cc1`, 114% (inactive); as for `N#C/C(=C\c1ccc(F)cc1)c1nc(-c2ccc(-c3ccccc3)cc2)cs1`, 74% (inactive). Turning to `O=C1CC(c2nc3ccccc3n2CCCOc2ccccc2)CN1c1ccc(F)cc1` (stereo unspecified), the survival is 107% (inactive). Regarding `CCOc1ccc(C(=O)/C=C/c2cn(CC(O)CN3CCc4ccccc43)c3ccccc23)cc1` (stereo unspecified), the survival was 69% (inactive). For the compound `CCc1ccc(-c2nn(-c3ccc(OC)cc3)c3c2cnc2ccc(OC)cc23)cc1`, the survival is 9% (active). For `COc1nc(C)c(/C=C/C(=O)N(C(=O)NC2CCCCC2)C2CCCCC2)c(OC)n1`, the survival is 101% (inactive). As for `O=C(c1cc2c(=O)oc3ccccc3c2s1)N1CCN(c2cccc(Cl)c2)CC1`, the figure is 145% (inactive). On to `O=c1c2cc3c(nc2ncn1Cc1ccc(Cl)cc1)CCCC3`, for which the survival is 76% (inactive). `Cc1ccc2nc(-c3ccccc3F)c(Nc3ccc(Cl)cc3)n2c1`: the survival is 11% (active). As to `COc1ccc(-c2nc3sc(CCNC(=O)C(=O)Nc4ccc(C)c(C)c4)c(C)n3n2)cc1`, the survival is 117% (inactive). `CCOC(=O)c1ccc(CN(Cc2ccc(Br)cc2)S(=O)(=O)c2cccc(C(F)(F)F)c2)cc1`: the survival is 72% (inactive). As to `CNC(=O)C(=O)NCC(c1ccc2c(c1)OCO2)N1CCOCC1` (stereo unspecified), the survival is 113% (inactive). Regarding `CC1(C)N=C2C(=[N+]1[O-])CCC/C2=N/O`, the survival is 110% (inactive). For `COc1cccc(-c2nc(CS(=O)(=O)CC(=O)N3CCN(c4ccccc4)CC3)c(C)o2)c1`, the survival is 94% (inactive). As for `Cc1ccc(-c2cc(C(=O)Oc3ccccc3)c3cc(C)ccc3n2)cc1`, the figure is 65% (inactive); as for `COc1ccccc1CNC(=O)CCc1c(C)c2cc3c(C)c(C)oc3cc2oc1=O`, 114% (inactive). The value for `OCc1nc2ccccc2n1Cc1c(F)cccc1Cl` was 98% (inactive).

Regarding `O=C(Nc1cccc(Br)c1)c1cc(-c2ccc3c(c2)OCCO3)on1`, the survival is 80% (inactive). `O=C(c1ccccc1Cl)n1cc(Cl)cn1`: the survival was 100% (inactive).

For `CC(=O)Nc1c(C)nn(-c2ccccc2)c1N1CCC(C(=O)NCc2ccc(F)cc2)CC1`, the survival is -3% (active).

On to `COc1ccc(-c2ccc(NS(=O)(=O)c3cccc(Cl)c3)cc2)nn1`, for which the survival is 82% (inactive). Turning to `COc1ccc(-c2noc(CCC(=O)N(C)c3cc(Cl)ccc3OC)n2)cc1`, the survival is 20% (inactive). For `Cc1ccc(CN2CCCn3nc(C(=O)NCCc4ccccc4C)cc3C2=O)cc1`, the survival is 79% (inactive). Take `CCCN(C(=O)CCc1nc(-c2ccc(C)cc2)no1)c1ccc(OCC)cc1`: the survival is 0% (active). The value for `CCc1ccc(NC(=O)Cn2c(=O)n(CC3CCCO3)c(=O)c3cc(OC)c(OC)cc32)cc1` (stereo unspecified) was 68% (inactive); that for `CCOC(=O)c1c(NC(=O)COc2ccc(C(C)(C)C)cc2)sc2c1CCCC2` was 69% (inactive); that for `CCCCNc1nc(Oc2ccc(=O)n(C)n2)nc(N(C)C)n1` was 83% (inactive).

Regarding `Cc1ccc(CCNC(=O)c2ccc3c(c2)c(C)c(C)n3Cc2ccccc2)cc1`, the survival was 125% (inactive). With `CCN(C(=O)C(NS(=O)(=O)c1cccc2nsnc12)c1ccccc1)c1ccccc1` (stereo unspecified), the survival was 117% (inactive). As for `COc1cccc(C(=O)Nc2nc(-c3nnn(-c4cc(C)ccc4C)c3C)ns2)c1`, the figure is 72% (inactive). The value for `Cc1cccc(N2CCN(Cc3cc(=O)oc4cc(C)ccc34)CC2C)c1` (stereo unspecified) was 84% (inactive).
